Source: the supplement of paper PMC10849652
About 8,800 targets were measured; listed, in parts, are those with a hit and a random draw of the rest. About 0.5% of all pairs of compound and target were hits. A number with no mark means an inactive call.

Columns and labels:
Experiment in all cases: log2 fold change, soluble protein after heating vs DMSO (PISA); higher = thermal stabilisation; K562 lysate, 10 uM; active = over 0.2 and 3.5 SD of the protein, either way, in both replicates (recomputed)
[1] = compound: NCC(=O)Nc1ccc(-n2nc(C(F)(F)F)cc2-c2ccc3c(ccc4ccccc43)c2)cc1
Outline: (§1)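 K562 pellets were dounce-homogenised in PBS pH 7.4 containing 1 mM MgCl2, and the crude extract, at 1 mg/mL protein, was exposed to 10 μM compound for 30 min. Aliquots were heated for 3 min across 48°C-58°C, pooled, brought to 0.5% NP-40 at 4°C and spun at 21,000xg for 90 min, with the supernatant taken as soluble protein. TMTpro 16plex LC-MS/MS with equalised channel sums quantified that protein. Values are log-two fold changes in thermal stability relative to solvent controls, taken from duplicates.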

[2] = compound: O=C1NC(=O)C(c2cnc3ccccn23)=C1c1cn2c3c(cc(F)cc13)CN(C(=O)N1CCCCC1)CC2
Outline: as §1

[3] = compound: c1cn2cc(-c3ccc4cn[nH]c4c3)nc(Nc3ccc(N4CCOCC4)cc3)c2n1 [entospletinib]
Outline: as §1

[4] = compound: O=C(CCCCCCC(=O)Nc1ccccc1)NO [vorinostat]
Outline: as §1

[5] = compound: O=C(O)c1ccc2c(c1)nc(Nc1cccc(Cl)c1)c1ccncc12 [silmitasertib]
Outline: as §1

UniProt O94986, sequence (O94986 whole entry, looked up): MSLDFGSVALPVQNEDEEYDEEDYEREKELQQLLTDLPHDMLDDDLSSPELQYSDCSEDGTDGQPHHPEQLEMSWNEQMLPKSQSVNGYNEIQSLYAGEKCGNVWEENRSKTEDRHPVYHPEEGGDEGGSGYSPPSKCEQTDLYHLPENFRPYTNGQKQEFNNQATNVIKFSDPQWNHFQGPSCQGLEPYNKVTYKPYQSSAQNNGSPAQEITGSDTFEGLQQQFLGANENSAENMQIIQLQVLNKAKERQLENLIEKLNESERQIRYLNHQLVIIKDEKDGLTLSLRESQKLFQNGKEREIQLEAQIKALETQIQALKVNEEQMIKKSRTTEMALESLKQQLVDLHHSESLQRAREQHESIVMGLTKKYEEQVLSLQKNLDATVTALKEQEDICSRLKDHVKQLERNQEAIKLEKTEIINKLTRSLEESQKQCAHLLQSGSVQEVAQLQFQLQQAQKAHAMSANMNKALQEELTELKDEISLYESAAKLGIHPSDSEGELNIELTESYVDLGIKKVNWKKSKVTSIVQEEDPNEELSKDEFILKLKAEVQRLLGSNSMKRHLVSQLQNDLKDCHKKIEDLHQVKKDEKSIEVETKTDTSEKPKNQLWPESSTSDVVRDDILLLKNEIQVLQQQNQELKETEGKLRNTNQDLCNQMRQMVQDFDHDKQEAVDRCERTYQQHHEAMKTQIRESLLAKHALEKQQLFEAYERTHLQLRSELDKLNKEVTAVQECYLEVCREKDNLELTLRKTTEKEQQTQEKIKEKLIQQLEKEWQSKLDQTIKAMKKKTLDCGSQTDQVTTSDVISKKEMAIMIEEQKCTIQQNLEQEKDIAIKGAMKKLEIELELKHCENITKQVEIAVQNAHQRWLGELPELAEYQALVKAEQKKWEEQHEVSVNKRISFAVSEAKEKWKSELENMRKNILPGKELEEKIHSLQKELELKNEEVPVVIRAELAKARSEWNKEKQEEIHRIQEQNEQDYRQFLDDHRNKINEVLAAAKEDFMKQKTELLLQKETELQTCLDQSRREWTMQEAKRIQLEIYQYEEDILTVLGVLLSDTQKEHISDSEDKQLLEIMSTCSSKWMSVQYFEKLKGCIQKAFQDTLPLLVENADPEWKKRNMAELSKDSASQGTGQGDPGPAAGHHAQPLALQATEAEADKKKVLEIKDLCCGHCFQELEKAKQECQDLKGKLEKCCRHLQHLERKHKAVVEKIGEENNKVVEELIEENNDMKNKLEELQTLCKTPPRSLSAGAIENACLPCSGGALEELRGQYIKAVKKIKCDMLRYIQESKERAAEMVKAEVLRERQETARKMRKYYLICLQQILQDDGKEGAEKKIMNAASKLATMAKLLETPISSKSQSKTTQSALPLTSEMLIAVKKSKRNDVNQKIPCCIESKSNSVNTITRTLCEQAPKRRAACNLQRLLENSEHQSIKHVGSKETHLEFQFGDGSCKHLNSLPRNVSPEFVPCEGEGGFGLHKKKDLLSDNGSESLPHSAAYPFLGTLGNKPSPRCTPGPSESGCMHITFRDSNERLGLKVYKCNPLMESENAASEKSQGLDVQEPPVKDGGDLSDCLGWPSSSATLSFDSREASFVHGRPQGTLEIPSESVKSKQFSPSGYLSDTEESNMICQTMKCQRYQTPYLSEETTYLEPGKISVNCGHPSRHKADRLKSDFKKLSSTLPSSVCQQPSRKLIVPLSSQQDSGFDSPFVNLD
UniProt Q9C0D2, sequence (Q9C0D2 whole entry, looked up): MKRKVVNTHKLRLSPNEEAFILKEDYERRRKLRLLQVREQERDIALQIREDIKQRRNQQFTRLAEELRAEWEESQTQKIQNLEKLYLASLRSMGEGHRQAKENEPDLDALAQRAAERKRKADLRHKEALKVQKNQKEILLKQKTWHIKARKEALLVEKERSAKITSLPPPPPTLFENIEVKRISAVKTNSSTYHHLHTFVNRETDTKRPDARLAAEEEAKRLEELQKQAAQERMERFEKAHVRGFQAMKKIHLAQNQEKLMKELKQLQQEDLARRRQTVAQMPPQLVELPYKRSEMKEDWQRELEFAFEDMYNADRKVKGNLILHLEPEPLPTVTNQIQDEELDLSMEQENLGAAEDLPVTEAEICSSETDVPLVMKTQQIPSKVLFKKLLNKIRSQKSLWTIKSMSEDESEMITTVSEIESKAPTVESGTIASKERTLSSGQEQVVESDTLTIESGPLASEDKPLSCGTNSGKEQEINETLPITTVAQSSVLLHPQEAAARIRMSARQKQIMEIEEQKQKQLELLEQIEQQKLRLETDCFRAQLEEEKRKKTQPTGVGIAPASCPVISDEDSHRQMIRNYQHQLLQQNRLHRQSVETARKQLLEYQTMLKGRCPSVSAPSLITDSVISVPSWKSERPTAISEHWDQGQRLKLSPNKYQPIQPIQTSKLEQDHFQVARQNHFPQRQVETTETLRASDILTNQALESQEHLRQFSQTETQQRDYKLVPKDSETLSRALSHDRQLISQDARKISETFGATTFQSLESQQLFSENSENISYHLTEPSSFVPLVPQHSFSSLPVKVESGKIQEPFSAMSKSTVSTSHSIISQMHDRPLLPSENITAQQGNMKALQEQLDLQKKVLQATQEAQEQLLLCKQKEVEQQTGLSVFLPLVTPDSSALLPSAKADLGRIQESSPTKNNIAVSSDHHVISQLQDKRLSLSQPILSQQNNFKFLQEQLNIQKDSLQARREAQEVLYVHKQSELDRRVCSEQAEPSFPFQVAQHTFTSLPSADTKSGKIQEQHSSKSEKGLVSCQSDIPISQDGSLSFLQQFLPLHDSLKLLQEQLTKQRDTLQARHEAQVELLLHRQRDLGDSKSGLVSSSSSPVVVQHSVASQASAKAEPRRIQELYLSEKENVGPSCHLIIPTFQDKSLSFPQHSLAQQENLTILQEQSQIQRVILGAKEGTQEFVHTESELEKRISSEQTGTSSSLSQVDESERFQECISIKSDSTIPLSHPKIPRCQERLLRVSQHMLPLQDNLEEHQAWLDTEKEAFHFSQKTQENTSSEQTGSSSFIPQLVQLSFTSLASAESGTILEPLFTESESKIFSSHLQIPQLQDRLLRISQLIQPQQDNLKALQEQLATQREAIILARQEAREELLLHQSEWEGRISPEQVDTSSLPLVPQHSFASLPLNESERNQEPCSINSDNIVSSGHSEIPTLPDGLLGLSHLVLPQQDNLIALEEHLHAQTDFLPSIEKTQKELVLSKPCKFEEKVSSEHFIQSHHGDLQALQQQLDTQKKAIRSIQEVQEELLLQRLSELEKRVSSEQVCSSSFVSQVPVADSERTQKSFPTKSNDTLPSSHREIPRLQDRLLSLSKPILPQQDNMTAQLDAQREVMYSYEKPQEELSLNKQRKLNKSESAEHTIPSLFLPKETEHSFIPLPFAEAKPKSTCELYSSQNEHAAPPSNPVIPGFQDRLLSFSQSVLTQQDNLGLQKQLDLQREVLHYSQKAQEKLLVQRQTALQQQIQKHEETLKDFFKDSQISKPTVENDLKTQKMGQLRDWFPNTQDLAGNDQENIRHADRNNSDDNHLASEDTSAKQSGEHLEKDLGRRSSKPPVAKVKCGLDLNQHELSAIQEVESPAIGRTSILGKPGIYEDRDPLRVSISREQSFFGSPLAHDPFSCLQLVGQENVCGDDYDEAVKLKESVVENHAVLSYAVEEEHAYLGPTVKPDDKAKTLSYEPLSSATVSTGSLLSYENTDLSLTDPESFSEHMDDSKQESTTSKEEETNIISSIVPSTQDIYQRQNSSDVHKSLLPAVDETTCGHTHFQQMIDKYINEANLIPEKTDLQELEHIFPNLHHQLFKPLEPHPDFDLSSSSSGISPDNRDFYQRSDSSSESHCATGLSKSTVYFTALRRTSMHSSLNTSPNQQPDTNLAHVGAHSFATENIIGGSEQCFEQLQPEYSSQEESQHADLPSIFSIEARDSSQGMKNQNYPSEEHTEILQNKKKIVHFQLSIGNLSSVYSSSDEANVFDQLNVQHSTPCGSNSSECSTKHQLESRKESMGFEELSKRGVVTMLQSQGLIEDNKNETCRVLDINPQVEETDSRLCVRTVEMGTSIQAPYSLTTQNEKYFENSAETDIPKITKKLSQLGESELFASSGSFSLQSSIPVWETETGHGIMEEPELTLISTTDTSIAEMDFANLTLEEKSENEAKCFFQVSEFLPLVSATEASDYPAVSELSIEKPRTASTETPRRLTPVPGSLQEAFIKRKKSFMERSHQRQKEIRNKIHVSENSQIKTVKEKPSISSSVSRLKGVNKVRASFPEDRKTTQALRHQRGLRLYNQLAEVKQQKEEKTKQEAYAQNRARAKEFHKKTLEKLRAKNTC
UniProt Q53HL2, sequence (Q53HL2 whole entry, looked up): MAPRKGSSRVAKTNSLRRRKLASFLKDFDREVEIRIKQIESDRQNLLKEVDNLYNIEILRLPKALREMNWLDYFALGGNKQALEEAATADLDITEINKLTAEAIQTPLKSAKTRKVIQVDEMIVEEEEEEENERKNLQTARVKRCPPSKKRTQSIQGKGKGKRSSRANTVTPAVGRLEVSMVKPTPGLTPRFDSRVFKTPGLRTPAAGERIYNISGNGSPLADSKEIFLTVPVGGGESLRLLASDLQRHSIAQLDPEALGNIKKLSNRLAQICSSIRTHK
UniProt P30304, sequence (P30304 whole entry, looked up): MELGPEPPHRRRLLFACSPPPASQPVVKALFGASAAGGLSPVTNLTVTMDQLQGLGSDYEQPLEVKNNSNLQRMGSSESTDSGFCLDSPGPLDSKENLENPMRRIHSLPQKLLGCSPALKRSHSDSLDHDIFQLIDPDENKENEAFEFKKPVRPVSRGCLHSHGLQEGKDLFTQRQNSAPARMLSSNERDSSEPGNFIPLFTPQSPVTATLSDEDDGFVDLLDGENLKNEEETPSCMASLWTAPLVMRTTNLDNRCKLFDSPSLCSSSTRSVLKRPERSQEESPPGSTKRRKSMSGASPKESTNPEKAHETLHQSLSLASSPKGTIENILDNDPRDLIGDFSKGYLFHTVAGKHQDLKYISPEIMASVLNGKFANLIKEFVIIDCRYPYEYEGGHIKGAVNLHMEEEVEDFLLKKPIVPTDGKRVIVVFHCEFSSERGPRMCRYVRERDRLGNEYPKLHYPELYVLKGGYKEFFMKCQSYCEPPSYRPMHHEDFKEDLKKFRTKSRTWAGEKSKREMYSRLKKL

Target | log2 fold change [1] | log2 fold change [2] | log2 fold change [3] | log2 fold change [4] | log2 fold change [5]
CHCHD7 isoform 4 (UniProt Q9BUK0) | -0.031 | -0.066 | 0.008 |  | 
CDCA8 (UniProt Q53HL2) | 0.066 |  | 0.112 | 0.13 | -0.093
CCND3 (UniProt P30281) |  | 0.086 | 0.062 | -0.051 | 0.017
C6orf120 (UniProt Q7Z4R8) |  |  |  | 0.273 | -0.075
C3AR1 (UniProt Q16581) |  | -0.013 |  |  | 
CDK11A (UniProt Q9UQ88) |  | -0.012 |  | -0.329 | 0.049
CEP152 (UniProt O94986) | 0.025 | 0.089 | -0.04 | -0.167 | 0.039
AVEN (UniProt Q9NQS1) | -0.146 | 0.092 | -0.161 | -0.738 (active) | -0.009
ATE1 (UniProt O95260) |  | 0.028 |  |  | 
BUD13 (UniProt Q9BRD0) |  | 0.036 | -0.046 | 0.136 | 0.054
BRAF, A0A2R8Y8E0 | 0.017 |  | -0.082 |  | 
BNIP3 (UniProt Q12983) |  | -0.048 | -0.031 | 0.066 | -0.08
CDC25A (UniProt P30304) |  | -0.172 |  | -1.01 (active) | 0.084
CDC14A isoform 2 (UniProt Q9UNH5) |  | -0.11 |  |  | 
B3GALT6 (UniProt Q96L58) |  | 0.071 |  | 0.218 | -0.029
C8orf88 (UniProt P0DMB2) |  | 0.024 |  | -0.455 (active) | 0.056
CDC16 (UniProt Q13042) | -0.068 | -0.006 | -0.015 | -0.265 (active) | 0.023
C15orf39 (UniProt Q6ZRI6) |  | -0.025 | -0.147 | -0.513 (active) | 0.008
ATPSCKMT (UniProt Q6P4H8) |  | 0 | 0.105 |  | 
C9orf72 (UniProt Q96LT7) |  | -0.015 | -0.129 | 0.919 (active) | -0.045
ATG4D (UniProt Q86TL0) |  | 0.117 | 0.004 |  | 
BTRC (UniProt Q9Y297) | 0.03 |  | -0.004 | -0.342 (active) | 0.035
BICRA (UniProt Q9NZM4) |  | -0.076 |  | 0.11 | -0.203
CHD4, A0A2R8Y521 |  |  | -0.313 |  | 
CEP295 isoform 3 (UniProt Q9C0D2) |  | -0.076 | 0.087 | -0.004 | 0.076
CEP128 (UniProt Q6ZU80) | 0.017 |  | -0.081 |  | 
CHAF1A (UniProt Q13111) | 0.004 | 0.004 | -0.082 | -0.402 (active) | -0.004
